The panel holds about 83,000 compounds, 20% with a hit somewhere; the sample as a whole holds those more often.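 Interpretation: 100, growth as untreated; towards 0, rising growth inhibition; 0, no net growth; 0 to -100, cell death. Compounds scoring below 10 were considered active.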 A number with no mark means an inactive call. The source made the active and inactive calls.

The subject of the assay is NCI-H322M lung. Description: NCI-60 one-dose screen, 48 h (100 = growth as untreated, 0 = no growth, -100 = all killed). The conditions noted are these: 10 µM unless noted.
`C#CC[C@H](N)C(=O)O`: the growth was 97.8% [20 µM].
`O=C(Oc1ccc([N+](=O)[O-])cc1)c1ccc(CBr)cc1`: the growth was 100%.
Turning to `OC(CBr)c1ccnc2ccccc12` (stereo unspecified), the growth was 102%.
For `CCCNCC(=O)Nc1ccc(C(=O)OC(C)(C)CC)cc1`, the growth was 97%.
Take `CC(=O)c1cc2c(o1)C(=O)c1ccccc1C2=O`: the growth is -92.7% (active).
On to `CS(=O)(=O)c1ccc(-c2[nH]c3ccc(F)cc3c2/C=N/NC(N)=S)cc1`, for which the growth was 48.8%.
`CC(C)c1ccc(C(=O)OC(=O)c2ccc(C(C)C)cc2)cc1`: the growth was 88.8%.
With `N=C(N)c1ccc(-c2ccc(-c3ccc(Cl)c(Cl)c3)o2)nc1`, the growth was 42.4%.
With `N#C/C=C(\c1ccc([N+](=O)[O-])cc1)n1nnc2cc(Cl)c(Cl)cc21`, the growth is 46.1%.
With `CS(=O)(=O)c1ccc(-c2nc3cc(Cl)ccc3n2CC(=O)NO)cc1`, the growth is 98.6%.
In the case of `CC(=O)Nc1cccc(C2=CC(c3ccc(C)cc3)n3ncnc3N2)c1` (stereo unspecified) it was 107%; in that of `CCn1c(Sc2nnc(NC(=O)CCN3CCCC3)s2)nc2c1c(=O)n(C)c(=O)n2C`, 105%.
`N#Cc1c(NC(=O)c2cccc(C(F)(F)F)c2)sc2c1CCC(=O)C2`: the growth is 66.1%.
For the molecule `CC(C)(C)c1ccc(C(=O)Nc2sc3c(c2C(N)=O)CCC(=O)C3)cc1`, the growth was 62.6%.
For `CCOC(=O)c1c(C)nc2c(c1N)/C(=C/c1cc(OC)c(OC)c(OC)c1)C(=O)N2c1ccc(OC)cc1` the value was 88.4%; for `Nc1nc(Nc2ccc(Cl)cc2)nn1S(=O)(=O)c1ccc(-c2ccc(F)cc2)cc1`, 109%.

The values are drawn from PubChem BioAssay (NCI).
